# Assay outcomes from PubChem.
# The list is not random: actives were taken first. Their share in the collection is about 2.9%.
# ADAM10 inh – human ADAM10 inhibitors, primary screen, biochemical, QFRET, HTS; 0.62% of 370,000 active; AID 720582, 2013; inhibition, % at 7 µM; recombinant ADAM10, EDANS/DABCYL FRET peptide cleavage, 3 h;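 active = inhibition above a per-campaign cutoff equal to the mean of compounds falling between control-based bounds plus 3 SD, cut at about 20% in these data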
# PLC-beta3 inh – human PLC-beta3 inhibitors, primary screen, biochemical, fluorescence; 1-phosphatidylinositol 4,5-bisphosphate phosphodiesterase beta-3 (Homo sapiens), Q01970; Purified PLC-beta3, fluorogenic substrate; inhibition, % at 12.2 µM; 0.18% of 370,000 active; AID 720704, 2013; in the data active = inhibition above about 11%
# ADAM17 inh – ADAM17 inhibitors, primary screen, biochemical, QFRET; Disintegrin and metalloproteinase domain-containing protein 17 (Homo sapiens), P78536; recombinant ADAM17, EDANS/DABCYL FRET peptide cleavage; 0.83% of 370,000 active; AID 720648, 2013; inhibition, % at 6.95 µM;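 active = inhibition above the mean of compounds lying between control limits plus 3 SD, set per campaign, cut at about 8.5% in these data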
# proKLK7 act – proKLK7 zymogen activators, primary screen, biochemical, fluorescence intensity; Kallikrein-7 (Homo sapiens), P49862; purified proKLK7, EDANS-DABCYL substrate fluorescence; 100% is mature enzyme control, 0% vehicle; AID 652039, 2013; activation, % at 7 µM; 0.9% of 370,000 active;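 active = activation above the mean of all tested compounds plus 3 SD, computed per campaign excluding outliers beyond control limits, cut at about 13% in these data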
# Target sequence (P49862 whole entry, looked up): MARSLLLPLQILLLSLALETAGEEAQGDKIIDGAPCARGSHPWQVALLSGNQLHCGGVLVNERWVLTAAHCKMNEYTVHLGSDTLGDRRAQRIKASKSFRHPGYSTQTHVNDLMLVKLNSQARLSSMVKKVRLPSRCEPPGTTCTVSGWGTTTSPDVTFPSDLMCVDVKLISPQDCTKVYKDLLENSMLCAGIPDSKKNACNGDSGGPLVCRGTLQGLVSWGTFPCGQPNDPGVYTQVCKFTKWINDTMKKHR
# PLCg1 inh – PLC-gamma1 enzyme inhibitors, primary screen, biochemical, fluorescence, purified enzyme; fluorogenic substrate; AID 720700, 2013; inhibition, % at 12.2 µM; 0.84% of 370,000 active; in the data active = inhibition above about 9.5%
# ADAM10 confirm – human ADAM10 inhibitors, confirmation, biochemical, QFRET, triplicate | shares compounds with ADAM10 inh | ADAM10 QFRET peptide cleavage, EDANS fluorescence | inhibition, % at 6.95 µM | 1% of 2,100 active | AID 743208, 2013;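 active = inhibition above about 20% chosen separately for each screening run, limit read from the data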
# ADAM17 counter – ADAM17 inhibitors, counter-screen for ADAM10 exosite inhibitor project, biochemical, QFRET, high throughput | shares compounds with ADAM10 inh | ADAM17 QFRET peptide cleavage, EDANS fluorescence | inhibition, % at 6.95 µM | 0.5% of 2,100 active;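 active = mean triplicate inhibition above the solvent-only control wells' mean plus 3 SD, cut at about 12% in these data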
# ADAM10 ctr – ADAM10 inhibitors, counter-screen for ADAM17 exosite inhibitor project, biochemical, FRET, human ADAM10 | shares compounds with ADAM17 inh | recombinant ADAM10, EDANS/DABCYL FRET peptide cleavage, 3 h | inhibition, % at 6.95 µM | 47% of 2,900 active | AID 743256, 2014;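 active = mean inhibition over the triplicate runs exceeds the activity threshold set in the earlier primary screen, cut at about 20% in these data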
# ADAM17 confirm – ADAM17 inhibitors, hit retest, confirmation, biochemical, QFRET peptide cleavage. recombinant ADAM17, EDANS/DABCYL QFRET peptide cleavage. shares compounds with ADAM17 inh. AID 743257, 2014. inhibition, % at 6.95 µM. 65% of 2,900 active;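 active = mean inhibition across replicates above the hit cutoff set in the primary screen, cut at about 8.5% in these data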
# Hits are given with their value; - = inactive; . = not tested or not shown.
SMILES,ADAM10 inh,PLC-beta3 inh,ADAM17 inh,proKLK7 act,PLCg1 inh,ADAM10 confirm,ADAM17 counter,ADAM10 ctr,ADAM17 confirm
O=C(Nc1cc(Cl)cc(Cl)c1)c1cccc(OC(F)F)c1,27.4,-,11.5,-,-,-,-,23.3,13.5
CCN(CC)C(=O)c1ccc2c(c1)NC(=O)C(C)(C)O2,-,-,-,-,-,.,.,.,.
O=NN(CCCl)C(=O)NCC1=C[N+](=O)CC=C1,-,-,-,-,-,.,.,.,.
Cc1c(C(=O)NCCC2=CCCCC2)oc2ccc(S(=O)(=O)N3CCC4(CC3)OCCO4)cc12,22,-,8.9,-,-,-,-,-,10
COc1ccc(CNC(=O)C(C)n2ccc3cc(S(=O)(=O)N4CCCCCC4)ccc32)cc1 (stereo not drawn),28.4,-,12.2,-,-,-,-,22.1,15.6
C=CC[C@@H](CC(=O)N[C@@H](CO)Cc1ccccc1)C(=O)N[C@@H](COC(=O)[C@@H](CC=C)Cc1ccc(F)cc1)Cc1c[nH]c2ccccc12,-,-,-,-,-,.,.,.,.
Cc1ccc(NC(=O)CN(Cc2ccco2)Cc2ccccc2O)cc1C,28,-,14,-,-,-,-,30,14
O=C(Nc1cccc2ccccc12)c1ccc(OC(=S)N2CCOCC2)cc1,21,-,9.7,-,-,-,-,-,11
CN(C)S(=O)(=O)c1cccc(NC(=O)C(c2ccccc2)c2ccccc2)c1,-,-,-,-,-,.,.,.,.
O=c1c(-c2ccccc2)cocc1-c1ccccc1,-,-,-,-,-,.,.,.,.
CC(C)(C)c1ccc2c(c1)OC(C(=O)N/N=C\c1ccc(-c3cccc(C(=O)O)c3)o1)CO2 (stereo not drawn),-,-,-,-,-,.,.,.,.
O=C(CN1C(=O)C2(OCCCO2)c2ccccc21)NCc1ccc(F)cc1,-,-,-,-,-,.,.,.,.
COC(=O)C(Nc1ccccc1Cl)(c1cc(C)c(O)c(C)c1)C(F)(F)F (stereo not drawn),29.8,-,12.6,-,-,-,-,41.2,20.2
CCCCn1nc(C(=O)Nc2c(C)n(C)n(-c3ccccc3)c2=O)c2ccccc2c1=O,-,-,-,-,-,.,.,.,.
CC(C)(C)OC(=O)NCCCCCNC(=O)c1[nH]cnc1C(=O)N[C@@H](Cc1ccccc1)C(=O)OCc1ccccc1,23,-,11,-,-,-,-,41,21
Cc1ccc(NC(=O)C(C)OC(=O)c2ccc(NS(=O)(=O)c3ccc(F)c(F)c3)cc2)cc1 (stereo not drawn),-,-,-,-,-,.,.,.,.
Nc1ncnc2c1ncn2[C@@H]1O[C@H](COS(=O)(=O)O)[C@@H](O)[C@H]1O,-,-,-,-,-,.,.,.,.
CN1C=Nc2c(ncn2C2CCC(CO)O2)C1O (stereo not drawn),-,-,-,-,-,.,.,.,.
